# Laboratory results: PubChem BioAssay (EPA / NIEHS)
# Results filed as inconclusive are left out. The source made the active and inactive calls. Rule for the calls: active = hit-call score of the fitted dose curve at least 0.9, where 1 is the maximum; inconclusive = response in the unintended direction; inactive = score below 0.9.
# Legend:
# rat CYP3A1, gene 25642 = test: NVS_ADME_rCYP3A1: NovaScreen (NVS) CYP450-related Enzyme Activity (ADME) Assay for rat CYP3A1 (AID 2283126)
# In short: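 Compounds went first at 10 uM duplicate, then to series with 20 uM maximum. Fluorescence from substrate turnover by the recombinant enzyme was measured 0.5 h post-dosing, inhibition scored against acetonitrile vehicle.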
# [1] = molecular target: human Caspase 2 (CASP2), CASP2 (gene 835) (UniProt P42575); test: NVS_ENZ_hCASP2: NovaScreen (NVS) Enzymatic Assay for human Caspase 2 (CASP2) (AID 2283135)
# Chain of human Caspase 2 (CASP2), CASP2 (gene 835) (P42575 whole entry, looked up): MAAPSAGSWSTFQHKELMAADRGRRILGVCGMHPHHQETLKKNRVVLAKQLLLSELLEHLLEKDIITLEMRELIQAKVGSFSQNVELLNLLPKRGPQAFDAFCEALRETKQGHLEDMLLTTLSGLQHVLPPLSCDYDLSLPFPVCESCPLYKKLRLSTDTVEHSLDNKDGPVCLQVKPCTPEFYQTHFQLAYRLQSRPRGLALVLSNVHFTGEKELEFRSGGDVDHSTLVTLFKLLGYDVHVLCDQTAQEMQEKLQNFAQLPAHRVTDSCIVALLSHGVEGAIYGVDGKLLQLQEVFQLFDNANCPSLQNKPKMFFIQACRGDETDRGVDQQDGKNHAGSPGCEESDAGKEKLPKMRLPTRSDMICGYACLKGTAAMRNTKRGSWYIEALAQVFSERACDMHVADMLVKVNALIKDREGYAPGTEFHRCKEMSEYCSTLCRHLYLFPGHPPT
# In short: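 Single-point duplicate testing at 25 uM preceded concentration series topping at 50 uM. Activity of the recombinant E. coli-derived protease was followed by fluorescent substrate cleavage 1 h post-dosing, relative to DMSO.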
# [2] = molecular target: human Dual Specificity Protein Phosphatase 3 (DUSP3), DUSP3 (gene 1845) (UniProt P51452); test: NVS_ENZ_hDUSP3: NovaScreen (NVS) Enzymatic Assay for human Dual Specificity Protein Phosphatase 3 (DUSP3) (AID 2283152);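 note: phosphatase activity of recombinant human DUSP3 on a fluorogenic substrate without cells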
# Chain of human Dual Specificity Protein Phosphatase 3 (DUSP3), DUSP3 (gene 1845) (P51452 whole entry, looked up): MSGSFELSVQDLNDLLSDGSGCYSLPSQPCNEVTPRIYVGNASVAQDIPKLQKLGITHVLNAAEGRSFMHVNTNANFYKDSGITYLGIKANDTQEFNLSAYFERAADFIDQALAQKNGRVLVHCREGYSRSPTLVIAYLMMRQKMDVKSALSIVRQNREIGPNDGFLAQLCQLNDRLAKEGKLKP
# In short: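 Cell-free fluorescence-intensity enzyme activity assay with recombinant protein and substrate; loss of signal fitted relative to DMSO baseline. Primary screen in duplicate at 25 uM, actives then run in concentration series; measured 0 h after dosing.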
# Caspase-1 (Homo sapiens) = Caspase-1 (Homo sapiens) (UniProt P29466); test: NVS_ENZ_hCASP1: NovaScreen (NVS) Enzymatic Assay for human Caspase 1 (CASP1) (AID 2283132)
# Chain of Caspase-1 (Homo sapiens) (P29466 whole entry, looked up): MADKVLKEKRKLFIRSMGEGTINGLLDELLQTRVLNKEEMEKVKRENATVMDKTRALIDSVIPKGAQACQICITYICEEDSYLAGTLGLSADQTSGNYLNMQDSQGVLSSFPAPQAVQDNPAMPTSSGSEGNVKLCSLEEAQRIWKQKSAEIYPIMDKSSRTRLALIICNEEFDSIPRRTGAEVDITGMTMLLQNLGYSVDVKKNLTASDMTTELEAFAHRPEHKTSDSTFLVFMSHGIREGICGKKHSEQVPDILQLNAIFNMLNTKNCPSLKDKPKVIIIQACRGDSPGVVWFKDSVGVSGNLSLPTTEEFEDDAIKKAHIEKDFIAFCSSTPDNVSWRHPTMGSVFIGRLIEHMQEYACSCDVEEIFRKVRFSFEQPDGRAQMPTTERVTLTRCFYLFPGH
# In short: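 Compounds were first tested in duplicate at 25 uM, with follow-up concentration series up to 50 uM. The bacterially expressed enzyme was read by fluorescence at 1 h post-dosing. Signal loss versus DMSO baseline indicates reduced enzyme activity.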
# [3] = molecular target: rat CYP3A2, Cyp3a2 (gene 266682) (UniProt P05183); test: NVS_ADME_rCYP3A2: NovaScreen (NVS) CYP450-related Enzyme Activity (ADME) Assay for rat CYP3A2 (AID 2283128)
# Chain of rat CYP3A2, Cyp3a2 (gene 266682) (P05183 whole entry, looked up): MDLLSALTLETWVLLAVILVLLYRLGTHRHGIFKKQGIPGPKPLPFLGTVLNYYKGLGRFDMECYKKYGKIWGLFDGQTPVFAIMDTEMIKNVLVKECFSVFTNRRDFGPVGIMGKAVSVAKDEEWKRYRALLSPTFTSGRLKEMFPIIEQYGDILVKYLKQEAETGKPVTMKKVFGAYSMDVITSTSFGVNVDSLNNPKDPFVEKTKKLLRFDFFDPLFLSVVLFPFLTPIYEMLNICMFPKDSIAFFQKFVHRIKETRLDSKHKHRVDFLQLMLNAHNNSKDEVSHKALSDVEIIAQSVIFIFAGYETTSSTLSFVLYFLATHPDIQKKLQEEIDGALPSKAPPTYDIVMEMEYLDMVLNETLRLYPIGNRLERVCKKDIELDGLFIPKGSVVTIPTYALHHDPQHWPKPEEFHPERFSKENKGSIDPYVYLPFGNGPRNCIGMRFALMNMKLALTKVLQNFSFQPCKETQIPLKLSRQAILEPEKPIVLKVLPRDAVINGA
# In short: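 Fluorescence readout of extracted rat CYP3A2 activity 0.5 h post-dose, acetonitrile as negative control. Single-point testing in duplicate at 10 uM, followed by concentration series to a 20 uM maximum for actives.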
# [4] = molecular target: human Beta-secretase (BACE), BACE1 (gene 23621) (UniProt P56817); test: NVS_ENZ_hBACE: NovaScreen (NVS) Enzymatic Assay for human Beta-secretase (BACE) (AID 2283140);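 note: hits are inhibitors that reduce fluorescent substrate signal versus DMSO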
# Chain of human Beta-secretase (BACE), BACE1 (gene 23621) (P56817 whole entry, looked up): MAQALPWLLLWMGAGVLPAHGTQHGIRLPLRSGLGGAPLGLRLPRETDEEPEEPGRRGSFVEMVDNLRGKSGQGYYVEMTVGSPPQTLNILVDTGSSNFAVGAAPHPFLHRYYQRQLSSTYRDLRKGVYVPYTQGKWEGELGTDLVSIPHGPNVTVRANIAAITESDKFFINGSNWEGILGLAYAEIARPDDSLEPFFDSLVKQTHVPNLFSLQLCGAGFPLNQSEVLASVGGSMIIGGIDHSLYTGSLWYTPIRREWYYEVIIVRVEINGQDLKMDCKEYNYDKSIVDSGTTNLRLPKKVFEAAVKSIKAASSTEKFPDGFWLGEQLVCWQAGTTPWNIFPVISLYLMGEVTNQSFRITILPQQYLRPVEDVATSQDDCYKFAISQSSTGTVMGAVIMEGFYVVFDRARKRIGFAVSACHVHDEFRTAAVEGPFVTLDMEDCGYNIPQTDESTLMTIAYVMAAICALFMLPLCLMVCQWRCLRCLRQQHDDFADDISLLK
# In short: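 SF9-expressed enzyme, cell-free; fluorescent substrate readout after 1 h. Screened at 25 uM single concentration, duplicate; hits retested in concentration series. Activity relative to DMSO baseline, loss-of-signal.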
# [5] = molecular target: human Elastase, ELANE (gene 1991) (UniProt P08246); test: NVS_ENZ_hElastase: NovaScreen (NVS) Enzymatic Assay for human Elastase (AID 2283153)
# Chain of human Elastase, ELANE (gene 1991) (P08246 whole entry, looked up): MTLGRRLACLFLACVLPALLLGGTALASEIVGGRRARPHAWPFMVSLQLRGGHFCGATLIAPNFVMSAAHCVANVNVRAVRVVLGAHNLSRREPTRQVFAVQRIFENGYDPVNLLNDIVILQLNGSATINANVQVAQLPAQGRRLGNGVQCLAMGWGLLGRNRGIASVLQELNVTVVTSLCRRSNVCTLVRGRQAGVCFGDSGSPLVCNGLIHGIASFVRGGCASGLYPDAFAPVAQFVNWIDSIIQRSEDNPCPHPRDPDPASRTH
# In short: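 Concentration-response to 50 uM max, run singly for chemicals passing a threshold (e.g., 30% inhibition) in a duplicate 25 uM single-point screen. Neutrophil-derived human elastase, absorbance read-out of enzyme activity at 1.5 h; DMSO baseline.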
# [6] = molecular target: human Caspase 5 (CASP5), CASP5 (gene 838) (UniProt P51878); test: NVS_ENZ_hCASP5: NovaScreen (NVS) Enzymatic Assay for human Caspase 5 (CASP5) (AID 2283137)
# Chain of human Caspase 5 (CASP5), CASP5 (gene 838) (P51878 whole entry, looked up): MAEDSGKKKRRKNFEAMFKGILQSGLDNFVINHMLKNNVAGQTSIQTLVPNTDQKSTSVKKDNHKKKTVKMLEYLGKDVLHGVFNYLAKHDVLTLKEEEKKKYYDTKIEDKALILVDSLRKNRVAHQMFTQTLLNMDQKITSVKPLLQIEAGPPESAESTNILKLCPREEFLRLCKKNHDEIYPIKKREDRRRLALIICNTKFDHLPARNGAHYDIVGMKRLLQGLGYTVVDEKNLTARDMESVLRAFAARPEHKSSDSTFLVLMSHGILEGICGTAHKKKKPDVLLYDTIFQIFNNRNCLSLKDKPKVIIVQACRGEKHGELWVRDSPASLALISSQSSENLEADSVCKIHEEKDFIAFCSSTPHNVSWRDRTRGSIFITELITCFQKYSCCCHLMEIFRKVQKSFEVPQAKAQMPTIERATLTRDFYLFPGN
# In short: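 Fluorescent substrate readout of CASP5 activity (loss-of-signal), measured 2 h post-dose. Protein expressed in E. coli. Primary screen duplicate at 25 uM; actives meeting threshold (e.g., 30% inhibition) rerun singleton, max 50 uM.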
# [7] = molecular target: human Caspase 10 (CASP10), CASP10 (gene 843) (UniProt Q92851); test: NVS_ENZ_hCASP10: NovaScreen (NVS) Enzymatic Assay for human Caspase 10 (CASP10) (AID 2283133)
# Chain of human Caspase 10 (CASP10), CASP10 (gene 843) (Q92851 whole entry, looked up): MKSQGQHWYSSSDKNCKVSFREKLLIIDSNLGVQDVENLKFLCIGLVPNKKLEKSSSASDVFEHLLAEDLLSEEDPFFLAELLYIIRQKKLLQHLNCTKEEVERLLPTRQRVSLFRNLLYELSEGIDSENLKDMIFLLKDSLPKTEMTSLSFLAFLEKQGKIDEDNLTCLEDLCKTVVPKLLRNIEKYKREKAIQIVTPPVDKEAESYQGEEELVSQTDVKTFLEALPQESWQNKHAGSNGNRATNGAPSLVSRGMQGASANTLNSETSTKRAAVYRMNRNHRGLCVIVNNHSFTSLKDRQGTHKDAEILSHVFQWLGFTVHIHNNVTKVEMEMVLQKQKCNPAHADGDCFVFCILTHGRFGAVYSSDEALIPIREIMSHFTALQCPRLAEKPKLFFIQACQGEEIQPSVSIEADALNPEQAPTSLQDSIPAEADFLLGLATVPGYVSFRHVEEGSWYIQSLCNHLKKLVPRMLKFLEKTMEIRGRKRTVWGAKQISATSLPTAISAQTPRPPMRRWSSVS
# In short: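 Fluorescence-intensity enzyme read-out of E. coli-expressed CASP10 activity, 1 h after compound. Single-point duplicates at 25 uM preceded concentration-response testing (top 50 uM) of hits; inhibition expressed as signal loss versus DMSO.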
# Caspase-3 (Homo sapiens) = Caspase-3 (Homo sapiens) (UniProt P42574); test: NVS_ENZ_hCASP3: NovaScreen (NVS) Enzymatic Assay for human Caspase 3 (CASP3) (AID 2283139)
# Chain of Caspase-3 (Homo sapiens) (P42574 whole entry, looked up): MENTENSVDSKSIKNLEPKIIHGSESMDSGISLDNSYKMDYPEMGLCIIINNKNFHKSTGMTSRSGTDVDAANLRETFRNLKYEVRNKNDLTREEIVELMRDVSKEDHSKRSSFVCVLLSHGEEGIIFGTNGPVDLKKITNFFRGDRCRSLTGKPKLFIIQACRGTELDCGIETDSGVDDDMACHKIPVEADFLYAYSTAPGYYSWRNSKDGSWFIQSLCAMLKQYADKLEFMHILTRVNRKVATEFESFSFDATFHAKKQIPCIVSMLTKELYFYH
# In short: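 Single-concentration screening at 25 uM in duplicate, with concentration-response follow-up to a 50 uM maximum for chemicals passing the threshold. Caspase-3 (human, E. coli-expressed) activity was read as substrate fluorescence after 1 h, with loss of signal relative to DMSO.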
# [8] = molecular target: human Aurora Kinase A - serine/threonine-protein Kinase 6 (AurA), AURKA (gene 6790) (UniProt O14965); test: NVS_ENZ_hAurA: NovaScreen (NVS) Enzymatic Assay for human Aurora Kinase A - serine/threonine-protein Kinase 6 (AurA) (AID 2283142)
# Chain of human Aurora Kinase A - serine/threonine-protein Kinase 6 (AurA), AURKA (gene 6790) (O14965 whole entry, looked up): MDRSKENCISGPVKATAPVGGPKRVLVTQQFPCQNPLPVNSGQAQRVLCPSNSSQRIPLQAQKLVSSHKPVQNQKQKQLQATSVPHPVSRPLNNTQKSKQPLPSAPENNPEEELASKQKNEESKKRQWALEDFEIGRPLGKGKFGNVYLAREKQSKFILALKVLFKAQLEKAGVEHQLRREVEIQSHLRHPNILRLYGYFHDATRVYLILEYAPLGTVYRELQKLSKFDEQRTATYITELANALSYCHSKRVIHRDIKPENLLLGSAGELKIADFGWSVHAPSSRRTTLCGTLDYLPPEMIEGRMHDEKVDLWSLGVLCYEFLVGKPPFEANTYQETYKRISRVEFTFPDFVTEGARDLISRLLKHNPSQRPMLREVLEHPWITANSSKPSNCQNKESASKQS
# In short: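 Recombinant human AurA activity read by fluorescence after mobility-shift separation of product from substrate; 1 hour incubation. Chemicals first run in duplicate at 25 uM, then concentration series to 50 uM if over threshold; fitted relative to DMSO.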
# [9] = molecular target: human Casein Kinase 2- alpha 2 beta 2 (CK2a2b2), CSNK2A1 (gene 1457) (UniProt P68400); test: NVS_ENZ_hCK2a2b2: NovaScreen (NVS) Enzymatic Assay for human Casein Kinase 2- alpha 2 beta 2 (CK2a2b2) (AID 2283147)
# Chain of human Casein Kinase 2- alpha 2 beta 2 (CK2a2b2), CSNK2A1 (gene 1457) (P68400 whole entry, looked up): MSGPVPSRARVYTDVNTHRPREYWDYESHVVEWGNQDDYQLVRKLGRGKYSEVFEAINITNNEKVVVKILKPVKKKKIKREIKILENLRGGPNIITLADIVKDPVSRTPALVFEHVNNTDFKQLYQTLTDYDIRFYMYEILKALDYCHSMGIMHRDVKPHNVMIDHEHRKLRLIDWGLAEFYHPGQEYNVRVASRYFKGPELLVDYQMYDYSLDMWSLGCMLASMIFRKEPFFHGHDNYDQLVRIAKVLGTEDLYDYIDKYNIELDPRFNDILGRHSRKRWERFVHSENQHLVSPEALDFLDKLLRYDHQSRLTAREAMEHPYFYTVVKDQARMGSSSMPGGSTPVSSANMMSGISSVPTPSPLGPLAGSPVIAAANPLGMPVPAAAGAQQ
# In short: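 Compounds were first screened in duplicate at 25 uM, and those passing the threshold were re-tested in concentration series up to a 50 uM maximum. Kinase activity of recombinant human CK2 α2β2 was measured 1 h after dosing by fluorescent substrate/product mobility-shift separation.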
# [10] = molecular target: human Casein Kinase 1-delta (CK1D), CSNK1D (gene 1453) (UniProt P48730); test: NVS_ENZ_hCK1D: NovaScreen (NVS) Enzymatic Assay for human Casein Kinase 1-delta (CK1D) (AID 2283148)
# Chain of human Casein Kinase 1-delta (CK1D), CSNK1D (gene 1453) (P48730 whole entry, looked up): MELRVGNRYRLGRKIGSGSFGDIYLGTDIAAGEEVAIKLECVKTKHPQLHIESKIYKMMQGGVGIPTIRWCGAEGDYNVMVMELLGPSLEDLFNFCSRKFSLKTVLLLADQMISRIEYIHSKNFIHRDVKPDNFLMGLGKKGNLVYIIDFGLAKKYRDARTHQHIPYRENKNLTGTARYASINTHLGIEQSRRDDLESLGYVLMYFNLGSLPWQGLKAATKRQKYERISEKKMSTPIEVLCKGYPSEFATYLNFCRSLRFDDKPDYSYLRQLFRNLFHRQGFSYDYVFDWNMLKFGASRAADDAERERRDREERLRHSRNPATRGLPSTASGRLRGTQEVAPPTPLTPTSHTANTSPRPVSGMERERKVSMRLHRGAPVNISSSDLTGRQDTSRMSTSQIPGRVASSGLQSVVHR
# In short: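 Recombinant human CK1-delta, cell-free; fluorescent substrate with electrophoretic mobility-shift separation of product, read 1 h after dosing. Single 25 uM duplicate screen, then concentration-response up to 50 uM; loss of signal vs DMSO.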
smiles,measurement,setting,value
CC(C)N1C(=O)N(c2ccccc2)CSC1=NC(C)(C)C,AC50,"rat CYP3A1, gene 25642",5.84 µM (active)
same,outcome,[1],inactive
same,AC50,[2],2.96 µM (active)
COc1cc(OC)nc(NC(=O)NS(=O)(=O)c2ncccc2OCC(F)(F)F)n1,AC50,"rat CYP3A1, gene 25642",5.87 µM (active)
same,outcome,Caspase-1 (Homo sapiens),inactive
COc1ccc(-c2ccccc2)cc1NNC(=O)OC(C)C,AC50,"rat CYP3A1, gene 25642",2.96 µM (active)
same,AC50,[3],0.832 µM (active)
COC(=O)c1c(C(F)F)nc(C(F)(F)F)c(C2=NCCS2)c1CC(C)C,AC50,"rat CYP3A1, gene 25642",2.32 µM (active)
same,AC50,[3],5.42 µM (active)
same,outcome,Caspase-1 (Homo sapiens),inactive
same,AC50,[4],8.78 µM (active)
COCC(=O)N(c1c(C)cccc1C)C(C)C(=O)OC (stereo not given),AC50,"rat CYP3A1, gene 25642",4.46 µM (active)
CCNP(=S)(OC)O/C(C)=C/C(=O)OC(C)C (stereo not given),AC50,"rat CYP3A1, gene 25642",1.93 µM (active)
same,AC50,[3],0.528 µM (active)
same,outcome,Caspase-1 (Homo sapiens),inactive
CCOP(=S)(OCC)Oc1nc(Cl)n(C(C)C)n1,AC50,"rat CYP3A1, gene 25642",3.46 µM (active)
same,AC50,[3],1.14 µM (active)
same,outcome,[5],inactive
CC(C)(C)C(=O)C(Oc1ccc(Cl)cc1)n1cncn1 (stereo not given),AC50,"rat CYP3A1, gene 25642",8.49 µM (active)
Cc1ccc(N=CN(C)C=Nc2ccc(C)cc2C)c(C)c1,AC50,"rat CYP3A1, gene 25642",4.8 µM (active)
same,AC50,[3],1.23 µM (active)
COC(=O)NC(=S)Nc1ccccc1NC(=S)NC(=O)OC,AC50,"rat CYP3A1, gene 25642",7.66 µM (active)
same,AC50,[3],7.25 µM (active)
Nc1cnn(-c2ccccc2)c(=O)c1Cl,AC50,"rat CYP3A1, gene 25642",7.35 µM (active)
CCOc1cc(C(C)(C)C)ccc1C1COC(c2c(F)cccc2F)=N1 (stereo not given),AC50,[3],2.18 µM (active)
O=c1n(Cl)c(=O)n(Cl)c(=O)n1Cl,outcome,Caspase-1 (Homo sapiens),inactive
same,outcome,[6],inactive
Nc1c(Cl)c(Cl)nc(C(=O)O)c1Cl,AC50,[7],10.5 µM (active)
same,outcome,[6],inactive
COC(=O)N(C(=O)N1CO[C@@]2(C(=O)OC)Cc3cc(Cl)ccc3C2=N1)c1ccc(OC(F)(F)F)cc1,outcome,[7],inactive
CCOc1nc(C(Cl)(Cl)Cl)ns1,outcome,Caspase-3 (Homo sapiens),inactive
CCCC(=NOCC)C1=C(O)CC(CC(C)SCC)CC1=O (stereo not given),outcome,[8],inactive
CS(=O)(=O)c1ccc(C(=O)C2C(=O)CCCC2=O)c([N+](=O)[O-])c1,AC50,[9],8.29 µM (active)
Nc1c(Cl)c(F)nc(OCC(=O)O)c1Cl,AC50,[9],18.8 µM (active)
CN/C(=N\[N+](=O)[O-])NCc1cnc(Cl)s1,outcome,[10],inactive
